# Reference: ChEMBL document CHEMBL1961873, “Compounds: GSK PKIS; Assays: Nanosyn kinase panel” (2012)
# Assays:
# [1] = system: Proto-oncogene tyrosine-protein kinase receptor Ret (Homo sapiens), P07949 [Y791F]; conditions: at 1 µM
# [2] = biological target: Macrophage-stimulating protein receptor (Homo sapiens) (UniProt Q04912); conditions: at 0.1 µM
# [3] = biological target: Macrophage-stimulating protein receptor (Homo sapiens) (UniProt Q04912); conditions: at 1 µM
# [4] = biological target: Proto-oncogene tyrosine-protein kinase ROS (Homo sapiens) (UniProt P08922); conditions: at 0.1 µM
# Sequence of Proto-oncogene tyrosine-protein kinase ROS (Homo sapiens) (P08922 whole entry): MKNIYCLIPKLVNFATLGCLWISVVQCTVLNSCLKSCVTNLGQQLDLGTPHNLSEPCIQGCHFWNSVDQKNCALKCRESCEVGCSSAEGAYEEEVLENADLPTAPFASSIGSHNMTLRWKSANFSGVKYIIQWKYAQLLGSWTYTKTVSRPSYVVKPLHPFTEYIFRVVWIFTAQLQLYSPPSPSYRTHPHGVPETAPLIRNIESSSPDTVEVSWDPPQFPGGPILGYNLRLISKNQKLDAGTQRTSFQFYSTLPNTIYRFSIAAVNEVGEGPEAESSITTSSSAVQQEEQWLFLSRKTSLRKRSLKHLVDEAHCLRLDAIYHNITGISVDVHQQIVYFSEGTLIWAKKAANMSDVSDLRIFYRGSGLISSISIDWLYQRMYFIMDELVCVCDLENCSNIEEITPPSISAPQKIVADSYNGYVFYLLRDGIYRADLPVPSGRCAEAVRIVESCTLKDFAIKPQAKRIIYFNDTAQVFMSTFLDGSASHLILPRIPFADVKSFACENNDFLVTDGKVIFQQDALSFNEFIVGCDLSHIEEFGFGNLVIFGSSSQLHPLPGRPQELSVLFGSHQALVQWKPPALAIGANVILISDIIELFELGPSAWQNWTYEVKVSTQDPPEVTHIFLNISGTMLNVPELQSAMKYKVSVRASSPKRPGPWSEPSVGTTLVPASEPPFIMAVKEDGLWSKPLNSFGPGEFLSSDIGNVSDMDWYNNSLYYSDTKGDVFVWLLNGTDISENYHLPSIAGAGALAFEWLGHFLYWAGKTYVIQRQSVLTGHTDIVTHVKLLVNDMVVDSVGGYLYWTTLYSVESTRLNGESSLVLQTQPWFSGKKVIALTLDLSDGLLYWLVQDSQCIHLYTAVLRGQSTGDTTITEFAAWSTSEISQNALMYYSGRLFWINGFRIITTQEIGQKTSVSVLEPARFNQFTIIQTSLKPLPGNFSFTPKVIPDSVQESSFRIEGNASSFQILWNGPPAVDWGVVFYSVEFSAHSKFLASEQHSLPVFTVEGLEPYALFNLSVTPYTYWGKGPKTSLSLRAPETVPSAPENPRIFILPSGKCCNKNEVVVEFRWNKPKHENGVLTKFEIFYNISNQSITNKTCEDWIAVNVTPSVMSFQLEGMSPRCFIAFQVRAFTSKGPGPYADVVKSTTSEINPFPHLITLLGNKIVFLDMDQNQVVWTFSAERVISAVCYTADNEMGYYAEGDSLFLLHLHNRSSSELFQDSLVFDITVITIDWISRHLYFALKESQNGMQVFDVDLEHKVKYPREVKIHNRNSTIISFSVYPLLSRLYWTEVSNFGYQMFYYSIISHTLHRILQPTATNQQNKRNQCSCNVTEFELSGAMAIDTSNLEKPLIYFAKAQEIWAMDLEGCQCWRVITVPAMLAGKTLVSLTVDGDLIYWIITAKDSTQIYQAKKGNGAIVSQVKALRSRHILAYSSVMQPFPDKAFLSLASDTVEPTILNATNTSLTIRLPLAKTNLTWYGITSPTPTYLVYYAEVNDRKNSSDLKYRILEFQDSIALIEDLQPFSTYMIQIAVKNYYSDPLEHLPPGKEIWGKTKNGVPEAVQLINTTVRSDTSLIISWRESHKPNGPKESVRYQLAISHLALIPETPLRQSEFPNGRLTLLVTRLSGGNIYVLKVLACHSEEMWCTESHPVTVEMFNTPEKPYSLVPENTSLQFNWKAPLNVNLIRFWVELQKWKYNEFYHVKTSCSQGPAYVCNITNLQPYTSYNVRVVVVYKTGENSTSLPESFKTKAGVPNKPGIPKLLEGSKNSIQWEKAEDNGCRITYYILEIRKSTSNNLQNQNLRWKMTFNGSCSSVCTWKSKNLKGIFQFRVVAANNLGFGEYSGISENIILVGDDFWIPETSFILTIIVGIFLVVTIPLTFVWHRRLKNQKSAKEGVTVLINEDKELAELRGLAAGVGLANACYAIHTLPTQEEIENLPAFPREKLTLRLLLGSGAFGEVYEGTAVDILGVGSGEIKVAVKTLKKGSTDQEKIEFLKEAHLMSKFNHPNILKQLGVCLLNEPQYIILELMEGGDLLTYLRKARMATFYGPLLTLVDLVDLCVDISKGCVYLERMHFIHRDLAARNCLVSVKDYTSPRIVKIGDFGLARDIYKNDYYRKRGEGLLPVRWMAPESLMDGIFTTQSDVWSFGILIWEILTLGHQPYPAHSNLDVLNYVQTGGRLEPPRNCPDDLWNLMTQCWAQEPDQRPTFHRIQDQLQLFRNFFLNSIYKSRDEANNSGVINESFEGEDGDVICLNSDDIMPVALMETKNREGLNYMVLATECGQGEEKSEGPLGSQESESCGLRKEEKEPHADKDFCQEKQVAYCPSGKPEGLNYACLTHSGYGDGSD
# [5] = biological target: Proto-oncogene tyrosine-protein kinase ROS (Homo sapiens) (UniProt P08922); conditions: at 1 µM
# [6] = biological target: Proto-oncogene tyrosine-protein kinase Src (Homo sapiens) (UniProt P12931); conditions: at 0.1 µM
# Sequence of Proto-oncogene tyrosine-protein kinase Src (Homo sapiens) (P12931 2-536 limits assumed): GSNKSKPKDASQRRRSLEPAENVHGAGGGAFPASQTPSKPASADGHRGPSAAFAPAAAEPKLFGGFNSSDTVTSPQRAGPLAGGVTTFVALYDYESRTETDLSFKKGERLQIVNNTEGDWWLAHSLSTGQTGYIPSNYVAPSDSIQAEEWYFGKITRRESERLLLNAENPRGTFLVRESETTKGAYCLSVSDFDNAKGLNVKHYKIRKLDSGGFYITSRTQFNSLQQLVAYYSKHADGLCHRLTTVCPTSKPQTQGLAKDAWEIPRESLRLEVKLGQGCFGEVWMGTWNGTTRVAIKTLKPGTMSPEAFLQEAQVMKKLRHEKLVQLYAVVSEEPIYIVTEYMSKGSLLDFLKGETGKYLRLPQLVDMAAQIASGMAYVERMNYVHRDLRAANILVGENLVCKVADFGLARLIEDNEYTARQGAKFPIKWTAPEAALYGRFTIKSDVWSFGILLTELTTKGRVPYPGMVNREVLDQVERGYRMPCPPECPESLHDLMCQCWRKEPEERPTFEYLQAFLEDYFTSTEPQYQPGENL
# [7] = biological target: Proto-oncogene tyrosine-protein kinase Src (Homo sapiens) (UniProt P12931); conditions: at 1 µM
# [8] = biological target: Tyrosine-protein kinase Srms (Homo sapiens) (UniProt Q9H3Y6); conditions: at 0.1 µM
# Sequence of Tyrosine-protein kinase Srms (Homo sapiens) (Q9H3Y6 whole entry): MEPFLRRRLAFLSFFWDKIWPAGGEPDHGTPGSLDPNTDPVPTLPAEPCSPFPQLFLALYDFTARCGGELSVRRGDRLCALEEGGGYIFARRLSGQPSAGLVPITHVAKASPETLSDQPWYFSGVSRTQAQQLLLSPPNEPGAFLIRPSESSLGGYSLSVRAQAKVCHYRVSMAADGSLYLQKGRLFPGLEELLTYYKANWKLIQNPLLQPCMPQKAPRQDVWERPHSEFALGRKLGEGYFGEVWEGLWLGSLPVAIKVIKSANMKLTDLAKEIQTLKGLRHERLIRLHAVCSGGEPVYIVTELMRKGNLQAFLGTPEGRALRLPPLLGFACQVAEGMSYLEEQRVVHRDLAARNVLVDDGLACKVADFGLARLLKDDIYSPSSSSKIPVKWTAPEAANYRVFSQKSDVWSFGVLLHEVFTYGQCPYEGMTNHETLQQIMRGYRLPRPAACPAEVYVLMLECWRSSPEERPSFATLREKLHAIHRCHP
# [9] = biological target: Tyrosine-protein kinase Srms (Homo sapiens) (UniProt Q9H3Y6); conditions: at 1 µM
# [10] = biological target: Tyrosine-protein kinase SYK (Homo sapiens) (UniProt P43405); conditions: at 0.1 µM
# [11] = biological target: Tyrosine-protein kinase SYK (Homo sapiens) (UniProt P43405); conditions: at 1 µM
# [12] = biological target: T1, Tyrosine-protein kinase Tec (Homo sapiens) (UniProt P42680); conditions: at 0.1 µM
# T1 sequence (whole entry): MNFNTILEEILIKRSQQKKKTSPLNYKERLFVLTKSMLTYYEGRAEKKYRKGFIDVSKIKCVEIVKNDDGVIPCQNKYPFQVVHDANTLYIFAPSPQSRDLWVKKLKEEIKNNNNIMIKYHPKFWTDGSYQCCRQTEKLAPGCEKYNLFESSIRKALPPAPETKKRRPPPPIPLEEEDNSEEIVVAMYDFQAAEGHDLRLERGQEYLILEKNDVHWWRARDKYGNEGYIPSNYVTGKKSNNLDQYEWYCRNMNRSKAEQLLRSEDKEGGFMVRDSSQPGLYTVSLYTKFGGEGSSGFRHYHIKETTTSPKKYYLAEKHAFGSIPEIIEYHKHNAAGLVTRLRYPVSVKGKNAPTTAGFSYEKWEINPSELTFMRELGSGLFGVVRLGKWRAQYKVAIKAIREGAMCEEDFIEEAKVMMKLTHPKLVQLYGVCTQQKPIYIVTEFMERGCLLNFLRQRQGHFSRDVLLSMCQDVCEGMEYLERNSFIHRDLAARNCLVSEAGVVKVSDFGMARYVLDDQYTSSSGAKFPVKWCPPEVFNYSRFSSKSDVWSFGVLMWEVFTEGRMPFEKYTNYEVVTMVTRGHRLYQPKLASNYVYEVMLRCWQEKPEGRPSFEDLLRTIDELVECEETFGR
# [13] = biological target: T1, Tyrosine-protein kinase Tec (Homo sapiens); conditions: at 1 µM
# [14] = biological target: Angiopoietin-1 receptor (Homo sapiens) (UniProt Q02763); conditions: at 0.1 µM
# [15] = biological target: Angiopoietin-1 receptor (Homo sapiens) (UniProt Q02763); conditions: at 1 µM
# [16] = biological target: T2, Non-receptor tyrosine-protein kinase TNK1 (Homo sapiens) (UniProt Q13470); conditions: at 0.1 µM
# T2 sequence (whole entry): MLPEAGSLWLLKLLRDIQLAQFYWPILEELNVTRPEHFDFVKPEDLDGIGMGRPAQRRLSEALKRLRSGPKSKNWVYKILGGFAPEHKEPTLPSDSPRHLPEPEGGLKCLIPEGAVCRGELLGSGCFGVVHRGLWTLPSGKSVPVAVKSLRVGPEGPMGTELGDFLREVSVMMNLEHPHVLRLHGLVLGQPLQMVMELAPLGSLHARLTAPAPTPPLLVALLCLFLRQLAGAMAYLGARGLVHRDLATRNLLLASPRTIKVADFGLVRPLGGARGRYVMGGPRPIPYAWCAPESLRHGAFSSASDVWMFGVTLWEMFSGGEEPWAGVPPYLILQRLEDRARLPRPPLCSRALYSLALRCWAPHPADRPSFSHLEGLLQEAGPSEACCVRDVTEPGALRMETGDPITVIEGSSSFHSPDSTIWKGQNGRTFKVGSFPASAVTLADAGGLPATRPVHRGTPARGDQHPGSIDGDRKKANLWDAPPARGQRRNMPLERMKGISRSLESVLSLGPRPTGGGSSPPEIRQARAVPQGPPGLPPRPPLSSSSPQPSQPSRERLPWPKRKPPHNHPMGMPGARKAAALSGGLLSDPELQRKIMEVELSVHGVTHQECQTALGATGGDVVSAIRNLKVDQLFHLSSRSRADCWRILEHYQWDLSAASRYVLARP
# [17] = biological target: T2, Non-receptor tyrosine-protein kinase TNK1 (Homo sapiens); conditions: at 1 µM
# [18] = biological target: Activated CDC42 kinase 1 (Homo sapiens) (UniProt Q07912); conditions: at 0.1 µM
# Sequence of Activated CDC42 kinase 1 (Homo sapiens) (Q07912 whole entry, looked up): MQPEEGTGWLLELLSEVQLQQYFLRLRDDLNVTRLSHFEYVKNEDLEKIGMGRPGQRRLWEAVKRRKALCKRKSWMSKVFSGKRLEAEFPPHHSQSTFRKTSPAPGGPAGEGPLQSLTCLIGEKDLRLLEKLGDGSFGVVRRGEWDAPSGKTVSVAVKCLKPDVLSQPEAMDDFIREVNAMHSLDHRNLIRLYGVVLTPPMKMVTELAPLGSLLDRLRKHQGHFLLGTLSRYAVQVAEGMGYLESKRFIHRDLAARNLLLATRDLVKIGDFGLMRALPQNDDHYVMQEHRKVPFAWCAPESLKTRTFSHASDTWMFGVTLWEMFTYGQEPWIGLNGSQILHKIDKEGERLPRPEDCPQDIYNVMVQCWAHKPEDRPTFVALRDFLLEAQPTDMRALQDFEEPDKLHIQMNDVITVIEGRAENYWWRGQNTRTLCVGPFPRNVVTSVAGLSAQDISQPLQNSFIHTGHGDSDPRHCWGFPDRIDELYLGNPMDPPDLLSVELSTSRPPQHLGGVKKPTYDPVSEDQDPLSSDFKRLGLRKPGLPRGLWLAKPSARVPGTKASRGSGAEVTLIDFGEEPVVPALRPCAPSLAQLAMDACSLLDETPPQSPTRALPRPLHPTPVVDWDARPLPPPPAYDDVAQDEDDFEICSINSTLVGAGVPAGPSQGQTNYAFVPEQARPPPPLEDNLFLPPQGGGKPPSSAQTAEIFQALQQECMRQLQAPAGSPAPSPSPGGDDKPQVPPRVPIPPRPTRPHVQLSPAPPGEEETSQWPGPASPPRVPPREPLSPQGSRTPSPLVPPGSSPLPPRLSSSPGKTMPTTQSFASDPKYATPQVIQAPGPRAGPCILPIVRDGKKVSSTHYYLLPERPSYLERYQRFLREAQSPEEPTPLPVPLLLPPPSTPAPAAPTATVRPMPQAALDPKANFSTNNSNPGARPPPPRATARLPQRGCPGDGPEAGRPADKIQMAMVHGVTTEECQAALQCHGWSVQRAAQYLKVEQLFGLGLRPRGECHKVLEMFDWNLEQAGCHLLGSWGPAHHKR
# [19] = biological target: Activated CDC42 kinase 1 (Homo sapiens) (UniProt Q07912); conditions: at 1 µM
# [20] = biological target: High affinity nerve growth factor receptor (Homo sapiens) (UniProt P04629); conditions: at 0.1 µM;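 also: each value is a mean of replicate percent inhibition readings against TRKA kinase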
SMILES,inhibition [1] [%],inhibition [2] [%],inhibition [3] [%],inhibition [4] [%],inhibition [5] [%],inhibition [6] [%],inhibition [7] [%],inhibition [8] [%],inhibition [9] [%],inhibition [10] [%],inhibition [11] [%],inhibition [12] [%],inhibition [13] [%],inhibition [14] [%],inhibition [15] [%],inhibition [16] [%],inhibition [17] [%],inhibition [18] [%],inhibition [19] [%],inhibition [20] [%]
O=C1Nc2ccccc2/C1=C/Nc1ccc(-n2cncn2)cc1,53.2,7.27,6.25,6.51,8.39,9.95,19.2,0.3,-0.18,-1.28,-1.86,3.72,5.42,0.76,4.4,2.41,14,0.63,2.83,6.94
NS(=O)(=O)c1ccc(N/N=C2\C(=O)Nc3ccc(-c4cnco4)cc32)cc1,31.9,7.46,4.84,6.83,9.22,3.76,20.5,0.38,0.29,0.72,-1.05,-1.76,4.09,3.92,4.65,9.41,44.4,-0.82,0.92,4.49
COc1cccc(-n2cnc3c(N/N=C/c4ccncc4)ncnc32)c1,32.8,0.89,0.14,-1.03,4.38,12.5,50.4,2.47,6.19,1.9,-1.09,-2.49,5.03,-0.9,9.67,1.98,19.3,0.06,3.07,-1.67
CS(=O)(=O)CCNCc1ccc(-c2ccc3ncnc(Nc4ccc(OCc5ccccc5)c(Br)c4)c3c2)o1,15.1,4.89,6.32,4.46,10.1,6.71,6.55,-0.64,2.32,-1.09,-5.01,-2.31,1.49,0.77,4.68,0.59,14.6,-0.17,1.61,1.4
NC(=O)Cc1ccccc1Oc1nccc(-c2c(-c3ccc(F)cc3)ncn2C2CCNCC2)n1,4.66,-4.83,4.24,6.52,7.32,1.88,5.52,-1.62,-0.3,-2.13,-0.38,4.14,4.45,3.62,4.3,-0.61,-3.16,1.43,2.74,-0.18
CCS(=O)(=O)c1ccc(OC)c(Nc2ncc(-c3ccccc3Cl)o2)c1,9.6,-3.54,8.49,-1.24,4.38,4.44,23.4,2.76,3.31,-0.36,4.5,3.48,5.03,0.48,7.52,16.9,67.2,1.07,3.27,2.9
CN(C)CCOc1ccc(-c2cc(-c3ccc4c(c3)CCC4=NO)c(-c3ccncc3)o2)cc1,9.08,-0.03,22.4,-1.28,0.64,1.1,2.61,3,3.76,0.85,0.74,0.39,1.01,0.77,11.6,2.33,20.8,-1.03,0.17,-1.52
COc1cc2ncn(-c3cc(OCc4ccccc4C(F)(F)F)c(C(C)=O)s3)c2cc1OC,12.8,2.88,20,0.39,7.62,6.86,6.06,-2.02,0.82,0.3,-5.75,-0.08,5.16,1.54,8.41,0.64,23.6,1.52,3.29,2.3
CCc1ccc(Oc2nccc(-c3c(-c4ccc(F)cc4)ncn3C3CCNCC3)n2)cc1,8.79,3.67,2.97,6.34,6.93,10.2,10,-0.71,-0.39,0.89,2.45,6.67,4.84,3.66,4.41,1.24,0.88,1.41,2.2,4.16
Cc1nnc(-c2ccc(C)c(-c3ccc(C(=O)NCc4ccc(Cl)cc4)cc3)c2)o1,7.75,1.1,2.52,4.75,7.75,-1.25,7.15,-2.08,-0.92,-5.79,-1,0.01,0.03,4.45,6.89,0.68,5.31,0.65,0.3,2.65
COc1ccc(C2=C(N3CCc4ccccc43)C(=O)NC2=O)cc1,9.39,9.63,6.83,6.01,9.68,-1.55,10.8,7.78,14.7,-4.17,2.15,5.51,6.81,2.29,3.07,4.3,13.9,1.51,2.14,5.01
c1ccc(Oc2ccc(Nc3ncc(-c4ccccc4)o3)cc2)cc1,6.74,4.82,2.2,4.48,5.71,-4.51,3.93,0.57,1.29,-7.24,2.28,2.6,2.98,0.12,1.44,0.99,3.43,0.99,2.91,1.43
O=C(Nc1n[nH]c2nc(-c3ccco3)ccc12)C1CC1,8.66,-0.93,4.1,3,3.03,-4.02,4.81,1.77,1.57,-0.47,1.5,1.47,3.97,5.28,10.4,0.16,1.24,-0.07,0.93,4.04
